# From PubChem
# CBX7 AlphaScr: CBX7 inhibition, primary AlphaScreen. O95931. AlphaScreen His6-CBX7 / biotin-H3K27me3 peptide binding; stronger effect = lower value. normalised signal (fraction of DMSO) (no concentration beside the values). 66,000 compounds, 1.1% hits. AID 1224903; in the data active = normalised signal below about 0.5
# Target sequence (O95931 whole entry, looked up): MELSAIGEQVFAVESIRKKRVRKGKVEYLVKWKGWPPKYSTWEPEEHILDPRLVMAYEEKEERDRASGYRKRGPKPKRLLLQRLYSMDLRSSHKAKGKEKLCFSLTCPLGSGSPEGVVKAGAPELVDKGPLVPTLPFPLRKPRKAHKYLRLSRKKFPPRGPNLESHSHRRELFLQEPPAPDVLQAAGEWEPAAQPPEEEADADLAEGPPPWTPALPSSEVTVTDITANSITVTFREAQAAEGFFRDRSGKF
# A number is an active result; 0 = inactive; ! = a repeat was not active. Only a selection was taken, and hits are over-represented in it overall.
SMILES,CBX7 AlphaScr
CC(C(=O)NCCCc1ccccc1)N1C(=O)CC(C)(C)Sc2ccccc21 (stereo unspecified),0
O=C(CSc1nnc(-c2ccc(Cl)cc2Cl)n1-c1ccccc1)N1CCOCC1,0
CCOc1ccccc1NC(=O)CSc1nccn1-c1cc(C)cc(C)c1,0
COc1ccc2[nH]c(C)c(CCNCC(C)Cc3ccc4c(c3)OCO4)c2c1 (stereo unspecified),0.343
CC1CCCC(NC(=O)Cn2nc(Cc3cccnc3)c3ccccc3c2=O)C1C (stereo unspecified),0
Cc1cc(NS(=O)(=O)c2ccc(N3CCCC3=O)cc2)no1,0
Cc1ccccc1Nc1c(-c2c[nH]c3ccccc23)nc2ccc(Br)cn12,0
COc1ccc(-c2csc(Nc3ccc(O)cc3)n2)cc1OC,0
COc1ccc(-c2nc(-c3ccccc3)c(-c3ccc(Cl)cc3)[nH]2)cc1,0
O=C(c1ccc(S(=O)(=O)N2CCCCC2)cc1)N1CCCCC1c1cccnc1 (stereo unspecified),0
CCOc1ccccc1NC(=O)CSc1nccn1-c1ccc(Cl)cc1,0.31
COc1ccc(CN2C(=O)c3cccnc3C2Nc2ccc(Br)c(C)c2)cc1 (stereo unspecified),0.15
COCCNc1nc(-c2ccccc2F)nc2ccccc12,0
Cc1n[nH]c(C)c1CCCCCOc1ccccc1F,0
COc1ccc(N2CCN(C(c3cccs3)C(C)NS(=O)(=O)c3ccc(F)cc3)CC2)cc1 (stereo unspecified),0.49
CCc1cc(-c2n[nH]c(C)c2Oc2ccccc2)c(O)cc1OC,0
O=C(Cc1cccs1)Nc1c2c(nn1-c1ccc(Cl)cc1)CSC2,0
CC1CCN(S(=O)(=O)c2ccc(NC(=O)c3ccc(C(C)(C)C)cc3)cc2)CC1,0
Cc1cccc2nc(-c3cccc(Cl)c3)c(Nc3ccc4c(c3)OCCO4)n12,0
O=C(Nc1ccc(OC(F)(F)F)cc1)c1cc(-c2ccc(O)cc2)on1,0
O=C(CC(C(=O)N1CCc2ccccc21)n1ccnc1)NCCCN1CCC(N2CCCCC2)CC1 (stereo unspecified),0
Clc1ccc(-c2csc(Nc3ccc(Br)cc3)n2)cc1Cl,0.46!
O=C(CSc1nnc2c(n1)[nH]c1ccccc12)Nc1ccccn1,0
Cc1cccc(NC(=O)CSc2nccn2-c2ccc(Cl)cc2)c1,0.449
Cc1ccc(S(=O)(=O)CCc2nnc(NC(=O)c3ccc(Cl)cc3)s2)cc1,0
SMILES,CBX7 AlphaScr
CC1CC(C)CN(C(=O)c2cc3c(s2)-c2ccccc2OC3)C1 (stereo unspecified),0
Cc1cc(N2CC(C)CC(C)C2)n2nc(C)c(-c3ccc(Cl)cc3)c2n1 (stereo unspecified),0
CCc1cc(-c2[nH]ncc2Oc2ccccc2)c(O)cc1OC,0
CC(C)(C)c1ccc(OCc2nnc(NC(=O)c3cccs3)s2)cc1,0
Cc1ccc2nc(-c3ccccc3)c(Nc3ccc4c(c3)OCCO4)n2c1,0
COc1ccccc1NC(=O)Cn1cnc2sc(C)c(C)c2c1=O,0
Cc1cc(C)c(C(=O)c2ccc(-c3nnc(-c4ccccc4)o3)cc2)c(C)c1,0
O=C(Nc1ccc2oc(-c3ccccc3Cl)nc2c1)c1cncc(Br)c1,0
Cc1cccc(CCNC(=O)c2ccc(CNc3c(NC4CCCC4)c(=O)c3=O)cc2)c1,0
Cc1cccc(N2CCN(C(=O)c3cnn(-c4ccccc4)c3-n3cccc3)CC2C)c1 (stereo unspecified),0
COc1cccc(Nc2nc(-c3ccccc3)cs2)c1,0
Cc1ccc(S(=O)(=O)Nc2ccccc2CNc2nc3ccccc3n2C(C)C)cc1,0
CC(=O)Nc1ccc(NS(=O)(=O)c2ccc3[nH]cc(C(=O)O)c(=O)c3c2)cc1,0
CCOC(=O)N1CCc2c(sc(NCc3ccncc3)c2C(=O)Nc2cc(OC)ccc2OC)C1,0
CCCCN(C)S(=O)(=O)c1ccc(C(=O)Nc2ccccc2-c2nc3ccccc3o2)cc1,0
Cn1nc(-c2ccc(C(=O)NCc3cccnc3)cc2)c2ccccc2c1=O,0
O=C(CSc1nccn1-c1ccc(Cl)cc1)Nc1cccc(C(F)(F)F)c1,0.451
Cc1ccc(OCCCn2c(CCCO)nc3ccccc32)cc1,0
COc1ccccc1N1CCN(Cc2cc(Cl)c3cccnc3c2O)CC1,0.000865
COC(=O)c1c[nH]n2c(NC3CCCCC3)c(-c3ccc(Cl)cc3)nc12,0
COc1ccc(N2C(=O)CC(NCCc3ccc(OC)c(OC)c3)C2=O)cc1 (stereo unspecified),0
Cc1ccc(S(=O)(=O)C2(C(=O)Nc3c(C)cccc3C)CC2)cc1,0
COc1ccc(N2CCN(c3oc(COc4ccccc4F)nc3C#N)CC2)cc1,0
CC(C)c1ccc(CN2CC(C(=O)Nc3nc4ccccc4s3)CC2=O)cc1 (stereo unspecified),0
Cc1ccc2nc(-c3c[nH]c4ccccc34)c(Nc3ccc4c(c3)OCO4)n2c1,0
CC1CCCCN1S(=O)(=O)c1ccc(C(=O)Nc2nnc(C3CC3)o2)cc1 (stereo unspecified),0.000883
COc1ccc(CNC(=O)CCc2cn(C)c3ccccc23)c(OC)c1,0
COCc1nnc(NC(=O)c2ccc(S(=O)(=O)N3CCCCCC3)cc2)o1,0.0663
COc1ccc(Nc2nc(-c3ccc(Cl)cc3)cs2)cc1,0
